About 79,000 compounds went through this panel and 15% of them were active in at least one assay; those are over-represented in the sample as a whole. Calls of active or inactive are those of the source. Rule as the data show it: active = growth inhibition above about 70%; inactive = the rest.
Experiments:
[1] = NCI Yeast Anticancer Drug Screen. Data for the rad52 strain (AID 147);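 also: 0% = growth of vehicle-treated control cultures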; conditions: S. cerevisiae rad52 mutant growth inhibition, active compounds read high
Method in brief: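 Compounds are applied to a genetically defined yeast strain lacking normal DNA damage repair, and inhibition of growth is expressed relative to cultures given vehicle only.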

[2] = NCI Yeast Anticancer Drug Screen. Data for the wt1 strain (AID 149);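 also: 0% = growth of vehicle-treated wt1 cultures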; conditions: S. cerevisiae wt1 strain (SPY 50644) growth inhibition, active compounds read high
Method in brief: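 The wt1 strain was treated with compounds, and growth was compared with vehicle-treated cultures to give inhibition.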

[3] = NCI Yeast Anticancer Drug Screen. Data for the rad50EPP+ strain (AID 151);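 also: 0% = growth of vehicle-treated control cultures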; conditions: S. cerevisiae rad50 mutant strain, active compounds read high
Method in brief: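 Compounds were applied to the rad50EPP+ yeast strain, which bears a defined DNA repair alteration, and growth inhibition was determined relative to vehicle-treated cultures.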

[4] = NCI Yeast Anticancer Drug Screen. Data for the mgt1 strain (AID 153); conditions: S. cerevisiae mgt1 mutant growth inhibition, active compounds read high
Method in brief: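 Strain: mgt1 yeast, one of a set carrying defined DNA damage repair or cell cycle control alterations. Compound-treated growth compared with vehicle.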

[5] = NCI Yeast Anticancer Drug Screen. Data for the rad50 strain (AID 155);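 also: 0% = growth of vehicle-only cultures of the same strain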; conditions: S. cerevisiae rad50 strain growth inhibition, active compounds read high
Method in brief: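 Cells are treated with compound, grown, and their growth is then scored against vehicle-only cultures of the same repair-deficient yeast strain.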

[6] = NCI Yeast Anticancer Drug Screen. Data for the mec2-1 strain (AID 157); conditions: S. cerevisiae mec2-1 strain, active compounds read high
Method in brief: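 Strain: mec2-1 (DNA repair/cell cycle alteration). Compound exposure, then growth measured; inhibition expressed relative to vehicle.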

[7] = NCI Yeast Anticancer Drug Screen. Data for the sgs1 mgt1 strain (AID 161);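 also: 0% = growth of cultures given vehicle only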; conditions: S. cerevisiae sgs1 mgt1 strain, active compounds read high
Method in brief: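 Inhibition of yeast growth, normalised to vehicle-treated controls, is reported for a strain bearing genetic alterations in DNA damage repair.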

[8] = NCI Yeast Anticancer Drug Screen. Data for the CLN2oe strain (AID 163);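 also: 0% = growth of vehicle-only control cultures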; conditions: S. cerevisiae CLN2oe strain, active compounds read high
Method in brief: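 Growth of a genetically modified yeast strain is measured after compound exposure and compared with cultures given vehicle alone.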

[9] = NCI Yeast Anticancer Drug Screen. Data for the cln2 rad14 strain (AID 165);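 also: 0% = growth equal to vehicle treated cultures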; conditions: S. cerevisiae cln2 rad14 strain, active compounds read high
Method in brief: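 Compounds are applied to the cln2 rad14 yeast strain, and growth is then compared with that of vehicle-treated cultures to give inhibition.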

[10] = NCI Yeast Anticancer Drug Screen. Data for the bub3 strain (AID 167); conditions: S. cerevisiae bub3 mutant strain, active compounds read high
Method in brief: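 Part of a panel of yeast mutants defective in DNA damage repair or cell cycle regulation. Each strain is grown with compound, and inhibition is calculated relative to solvent-treated cultures.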

[11] = NCI Yeast Anticancer Drug Screen. Data for the wt2 strain (AID 169);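 also: 0% = growth of vehicle-treated yeast cultures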; conditions: S. cerevisiae wt2 strain growth inhibition, active compounds read high
Method in brief: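 This strain belongs to a panel of yeast strains with defined genetic alterations in DNA damage repair or cell cycle control. Compounds are applied, and growth inhibition is measured against vehicle-treated cultures.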

[12] = NCI Yeast Anticancer Drug Screen. Data for the mlh1 strain (AID 171);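 also: 0% = growth of vehicle-treated control cultures of the same strain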; conditions: S. cerevisiae mlh1 strain growth inhibition, active compounds read high
Method in brief: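 Growth of the mutant yeast strain after compound exposure, expressed as inhibition relative to vehicle-only controls.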

[13] = NCI Yeast Anticancer Drug Screen. Data for the sgs1 strain (AID 173);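 also: 0% = growth of vehicle-only control cultures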; conditions: S. cerevisiae sgs1 mutant, active compounds read high
Method in brief: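 Growth of a yeast strain bearing a defined genetic alteration is measured after compound treatment. Inhibition is expressed relative to vehicle-only controls.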

[14] = NCI Yeast Anticancer Drug Screen. Data for the mlh1 rad18 strain (AID 175); conditions: S. cerevisiae mlh1 rad18 strain growth inhibition, active compounds read high
Method in brief: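 Read-out is yeast growth inhibition, calculated against vehicle-only controls. The compound was applied to a strain engineered with DNA damage repair alterations.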

[15] = NCI Yeast Anticancer Drug Screen. Data for the rad18 strain (AID 177); conditions: S. cerevisiae rad18 mutant growth inhibition, active compounds read high
Method in brief: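 Growth of the mutant yeast strain after compound exposure, normalised to vehicle-only cultures.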

[16] = at 5.0 µM (retest, dose inferred, filed as 0.5)
[17] = at 50.0 µM (retest, dose inferred, filed as 5.0)

Measured: growth inhibition

Cc1c(C)c(C)c(CSC(=N)N)c(C)c1C
active: [1]; at 100.0 µM 98% | [2]; at 100.0 µM 98% | [3]; at 100.0 µM 96% | [4]; at 100.0 µM 98% | [5]; [17] 81% | [5]; at 50.0 µM 91.8% | [5]; at 100.0 µM 99% | [6]; [17] 86% | [6]; at 50.0 µM 93.5% | [6]; at 100.0 µM 98% | [7]; [17] 100% | [7]; at 50.0 µM 93.3% | [8]; at 100.0 µM 99% | [9]; [17] 100% | [9]; at 50.0 µM 86.1% | [10]; [17] 99% | [10]; at 50.0 µM 83.2% | [10]; at 100.0 µM 98% | [11]; at 100.0 µM 99% | [12]; at 33.0 µM 77% | [12]; at 100.0 µM 98% | [13]; at 33.0 µM 84% | [13]; at 100.0 µM 98% | [14]; [17] 78% | [14]; at 50.0 µM 92.3% | [15]; at 100.0 µM 98%
inactive: [1]; at 1.2 µM -23% | [1]; at 3.7 µM -17% | [1]; at 11.0 µM -12% | [1]; at 33.0 µM 36% | [2]; at 1.2 µM -29% | [2]; at 3.7 µM -32% | [2]; at 11.0 µM -30% | [2]; at 33.0 µM 8% | [3]; at 1.2 µM -55% | [3]; at 3.7 µM -53% | [3]; at 11.0 µM -79% | [3]; at 33.0 µM -59% | [4]; at 1.2 µM -52% | [4]; at 3.7 µM -50% | [4]; at 11.0 µM -50% | [4]; at 33.0 µM 6% | [5]; at 1.2 µM -13% | [5]; at 3.7 µM -10% | [5]; [16] 46% | [5]; at 11.0 µM -9% | [5]; at 33.0 µM 51% | [6]; at 1.2 µM -74% | [6]; at 3.7 µM -78% | [6]; [16] 54% | [6]; at 11.0 µM -69% | [6]; at 33.0 µM 31% | [7]; [16] -4% | [8]; at 1.2 µM -22% | [8]; at 3.7 µM -18% | [8]; at 11.0 µM -14% | [8]; at 33.0 µM 59% | [9]; [16] 8% | [10]; at 1.2 µM -23% | [10]; at 3.7 µM -9% | [10]; [16] 35% | [10]; at 11.0 µM -10% | [10]; at 33.0 µM 55% | [11]; at 1.2 µM -41% | [11]; at 3.7 µM -38% | [11]; at 11.0 µM -32% | [11]; at 33.0 µM 57% | [12]; at 1.2 µM -35% | [12]; at 3.7 µM -43% | [12]; at 11.0 µM -17% | [13]; at 1.2 µM -51% | [13]; at 3.7 µM -34% | [13]; at 11.0 µM -34% | [14]; [16] 44% | [15]; at 1.2 µM -56% | [15]; at 3.7 µM -55% | [15]; at 11.0 µM -58% | [15]; at 33.0 µM 58%

From PubChem BioAssay (NCI)
